PubChem BioAssay AID602293 (National Center for Advancing Translational Sciences (NCATS), 2012)
Among all 1,300 compounds or so, about 30 (2%) were called active. Roughly 10% stayed inconclusive and do not appear here. The call rests on the fitted dose curve; in most records, active means well fitted inhibition curve with a large enough effect; inconclusive means small, poorly fitted or top-dose-only effect; inactive means flat fitted curve, though single readings scatter. The entries come from a sample that favours actives as a whole.

assay: qHTS for antagonists of the Thyroid Stimulation Hormone Receptor: Hit Validation in HTRF Activity in a Luteinizing Hormone Receptor Cell Line; settings: LHR-expressing cell line, cAMP HTRF, antagonist mode; series mostly up to 58 µM; activity change, negative = inhibition: at the top concentration
Source text: The thyroid-stimulating hormone receptor (TSHR) is a member of the 7 trans-membrane-spanning receptor (7TMR) family of cell surface receptors. TSHR-mediated hyperthyroidism is important in thyroid pathology. The development of small molecule antagonists of TSHR may lead to therapeutic approaches for TSHR-mediated hyperthyroidism caused by constitutively activating mutations or stimulating auto-antibodies associated with Graves' disease. Graves' disease is the leading cause of hyperthyroidism and is caused by autoantibodies that stimulate TSHR (TsAbs) causing thyroid growth and unregulated overproduction of thyroid hormones and existing treatments have liabilities (agranulocytosis). In addition, TSHRs are known to be expressed in multiple extrathyroidal tissues including bone, brain, kidney, testis, fat and cells of the immune system but the role of the TSHR in these tissues is not clear. Therefore, TSHR antagonists/inverse agonists could be used as probes of extrathyroidal TSHR function. Finally, TSHR inverse agonists, which are a subclass of antagonists that inhibit agonist-independent (or basal or constitutive) TSHR signaling, could be used to inhibit TSH-independent signaling in patients with recurrent or metastatic thyroid cancer who are receiving thyroid hormone to suppress TSH.
In collaboration between scientist from the NCGC and the NIDDK, a miniaturized HTRF high-throughput screen was developed. It's a cell based assay, where an anti cAMP antibody contains a fluorescent cryptate tag (excitation 337 nm; emission 620 nm) and the acceptor is cAMP-d2 (excitation 620 nm; emission 665 nm). When antibody and cAMP-d2 interact and are excited by a 337 nm light, a FRET occurs resulting in emission at 665 nm. The assay is competition between cAMP-d2 and cAMP (from the cell lysate). The homogeneous protocol allows for one step dispense after stimulation that is automation friendly. In order to confirm specificity of the compounds to the TSHR, a confirmatory assay was conducted on a similar family member, the Luteinizing Hormone (LH) receptor, transfected into a HEK 293 cell line, using an orthogonal detection technology to measure cAMP stimulation: antibody-based Homogeneous Time Resolved Fluorescence (HTRF).
NIH Chemical Genomics Center [NCGC]
NIH Molecular Libraries Probe Centers Network [MLPCN]
Assay Provider: Marvin Gershengorn, NIDDK
Homogeneous Time Resolved Fluorescence (HTRF) cAMP Assay. HEK 293 cells stably transfected with a vector containing the LH receptor and maintained under hygromycin selection were obtained from the laboratory of Dr. Marvin Gershengorn. Compounds were assayed using a HTRF cAMP detection kit (Cisbio) on the LH receptor transfected cell line. Briefly, 750 cells were plated in 2.5 ul/well of complete media (DMEM containing 10 % FCS, and 100 uM RO 20-1724) in 1536 well solid bottom white plates and 23 nl/well compound in DMSO solution or controls was added. Following 30 minute incubation at room temperature, 2.5 ul/well of labeled d2 cAMP and 2.5 ul/well of anti-cAMP antibody (both diluted 1:20 in lysis buffer) were added to each well using a flying reagent dispenser (Aurora Discovery, San Diego) . Plates were measured using the Envision plate reader (PerkinElmer, Boston, MA) with excitation at 330 nm and emissions of 615 nm and 660 nm.
On the % scale 0 is the no-effect control and ±100 the full control effect; potency means the concentration at half of the fitted maximal effect.

Activity change, negative = inhibition, inactive:
Clc1ccccc1CN(Cc1ccccc1)c1ncnc2nc[nH]c12 1.01%
O=C(COC(=O)c1cc(S(=O)(=O)N2CCOCC2)c(Cl)cc1Cl)c1ccc[nH]1 -1.62%
CC(C)(C)C(=O)NC(NC(=S)Nc1sc2c(c1C#N)CCCC2)C(Cl)(Cl)Cl (centres undefined) 0.759%
CCOc1cc(N2CCOCC2)c(OCC)cc1NC(=O)c1cccc(S(=O)(=O)N2CCOCC2)c1 -2.11%
O=S(=O)(Nc1cc(Cl)ccc1-n1cncn1)c1cc(Br)ccc1Br -0.878%
O=C(Nc1ccc(Oc2ccc(Cl)cc2)c(Cl)c1)c1cc(I)cc(I)c1O -0.309%
COc1ccc(Nc2ccc([N+](=O)[O-])c3nonc23)c(OC)c1 1.19%
CCOC(=O)CCCCCC(=O)Nc1ccc2c(c1)CC(=O)N([C@H](C)CO)C[C@@H](C)[C@H](CN(C)Cc1ccc3c(c1)OCO3)O2 1.07%
COC(=O)c1c(NC(NC(C)=O)C(Cl)(Cl)Cl)sc2c1CCCC2 (centres undefined) 1%
O=c1[nH]nc(Cc2ccc(-c3cccc(Cl)c3)o2)c2ccccc12 1.92%
Cc1ccccc1NC(=O)c1cc2ccccn2n1 2.78%
Cc1c(C(=O)NCc2ccc3c(c2)OCO3)sc2nc(-c3ccccc3)cn12 0.0777%
C/C(=N\Nc1cc(C)nc(-c2ccccc2O)n1)c1ccccc1 0.625%
COc1ccc(CCNC2=C(Cl)C(=O)N(CCc3ccccc3)C2=O)cc1OC -9.23%
Cc1cccc(OCC(=O)Nc2nc3ccc([N+](=O)[O-])cc3s2)c1C 2.41%
C1=C(CCNc2ncnc3c2[nH]c2ccccc23)CCCC1 -9.93%
CCCCn1c(-c2c(Cl)c(C)nn2C)n[nH]c1=S 2.87%
O=C1CCCN1c1ccc(S(=O)(=O)Oc2ccc(Cl)cc2)cc1[N+](=O)[O-] -4.4%
CCOC(=O)c1ccc(NC(=O)c2nc(S(=O)(=O)Cc3ccccc3)ncc2Cl)cc1 -2.38%
COc1cc(C(C(=O)NCc2ccccc2)N(C(=O)c2snc(C(N)=O)c2N)C2CCCC2)cc(OC)c1OC (centres undefined) -0.39%
Brc1ccc(CNc2ccc3ncccc3c2)cc1 0.575%
O=C(Nc1ncc(S(=O)(=O)c2ccc([N+](=O)[O-])cc2)s1)c1cccc2ccccc12 0.232%
CC(C)c1nnc(NC(=O)c2nc(S(=O)(=O)Cc3ccccc3F)ncc2Cl)s1 -6.24%
c1ccc2c(CSc3ncnc4nc[nH]c34)cccc2c1 1.84%
CCOc1cc(N2CCOCC2)c(OCC)cc1NC(=O)c1cc(S(=O)(=O)N2CCOCC2)ccc1C -0.64%
CN(c1cccc(NC(=O)c2ccc(Cl)c(S(=O)(=O)Nc3ccccc3)c2)c1)S(C)(=O)=O 1.14%
O=C(O)c1ccc(Cl)cc1Nc1nc2cc(Cl)ccc2o1 -1.31%
O=S1(=O)C=C(Sc2nc3cc(Cl)ccc3o2)c2ccccc21 -7.43%
CSc1nc(-c2ccc(Cl)cc2Cl)[nH]c(=O)c1C#N -0.495%
CCCCCCOc1ccc(NC(=O)CC2C(=O)N(CC)C(=S)N2Cc2ccco2)cc1 (centres undefined) 0.236%
O=C(O)/C=C/c1ccc(S(=O)(=O)Nc2ccccc2C(=O)Nc2ccc(F)cc2)cc1 -0.301%
N#C/C(=N\Nc1ccc(Cl)c(Cl)c1)C(=O)C1CC1 -0.632%
Nc1nc(SCC(=O)C23CC4CC(CC(C4)C2)C3)n[nH]1 1.45%
CN1CCN(C2=CC3=CC(=C(C#N)C#N)CCC3CC2)CC1 (centres undefined) 0.754%
Cc1ncsc1CCOC(=O)C1C2CC3CC(C2)CC1C3 (centres undefined) -1.68%
Cc1n[nH]c(C)c1S(=O)(=O)N1CCCC(C(=O)N2CCN(c3ccc(Cl)cc3)CC2)C1 (centres undefined) -2.41%
Cc1ccc(C(=O)C2=C(O)C(=O)N(c3ncccn3)C2c2ccccc2F)o1 (centres undefined) -6.53%
O=C(NC1CCCCC1)C(c1cccs1)N(Cc1cccs1)C(=O)c1cccs1 (centres undefined) -9.17%
O=C(COC(=O)c1ccccc1C(=O)c1ccc(Cl)c([N+](=O)[O-])c1)NC1CCCCCC1 -6.9%
CC1=NN(C(N)=S)C(=O)C1N=Nc1ccc(Cl)cc1Cl (centres undefined) -0.667%
COc1ccc(N2CCN(C(c3nnnn3CCc3ccccc3)C(C)C)CC2)cc1 (centres undefined) -0.511%
COc1ccc(S(=O)(=O)Nc2ccc(C)cc2)cc1N(C)S(=O)(=O)c1ccc(Cl)cc1 -3.51%
CCn1c(=NC(=O)CSC(C)=O)sc2cc(OC)ccc21 -1.89%
CC(C)Cc1nc2oc3c(Cl)ncnc3c2c2c1CCC2 -4.6%

Potency, active:
COc1cccc(N2CCN(c3ncnc4c3cnn4-c3ccc(C)cc3C)CC2)c1 33.8 µM
CC(C)(C)OC(=O)NCCCCCc1cn([C@@H](CO)C(=O)NCCCCCCCCCCC(=O)N2CCN(C(=O)OC(C)(C)C)CC2)nn1 37.9 µM
O=[N+]([O-])c1ccc(Sc2cccc[n+]2[O-])c2nonc12 23.9 µM
O=C1C=CC(=O)N1CCCCCCN1C(=O)C=CC1=O 33.8 µM
CCn1nc(C)cc1-c1nnc(Sc2ncc([N+](=O)[O-])s2)n1C 37.9 µM
